# Results reported in ChEMBL document CHEMBL1201862, “PubChem BioAssay data set” (2004).
# Screen size: about 1,300 compounds; about 1,000 (77%) were called active. Another 7% or so got no clear call; they are omitted. The rule behind the calls is not given here. The set was probably picked from earlier hits. Not all results are given here.
# Test system: Giardia
# Assay: qHTS of small molecules that selectively kill Giardia lamblia: Hit Validation. [Related pubchem assays (depositor defined):AID540272]
# Assay type: functional
# Conditions: read-out: Potency
row,Compound,AC50
1,CCCc1nnc(NC(=O)C2C(=O)c3cccc4c3N(CC4)C2=O)s1 (stereo unspecified),16.3 µM (active)
